Source: PubChem (National Center for Advancing Translational Sciences (NCATS))
Vaccinia Venus – inhibitors of vaccinia virus (Venus reporter); Vaccinia virus Venus reporter expression, fluorescence; Potency, µM (series often up to 36.5 µM), without a hit: at the highest dose activity change, negative = inhibition, most hits filed as inhibitors; 330,000 compounds, 0.46% hits; AID 720580; calls by dose curve; tested in A549 cells; also: nearly all actives have a fitted effect of over 30% in size
HCV inh – HCV inhibition; Potency, µM (series often up to 41.8 µM), for the others: top-dose activity change, negative = inhibition, actives largely listed as inhibitors; 340,000 compounds, 3.4% hits; AID 651820; Huh7.5.1 HCVcc-Cre infection, luciferase reporter, 44 h; active = well fitted inhibition curve with a large enough effect; inconclusive = small, poorly fitted or top-dose-only effect, or another doubt; inactive = no such curve, though single readings can be large or run the other way
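Cells (1,000/well) were plated 4 h before compound, then infected with HCVcc-Cre virus (~0.5 moi). After 44 h further culture, infection was read as luciferase luminescence following a 15 min substrate incubation at room temperature.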
MARV entry inh – blocks Marburg virus binding to or entry into cells; Marburg virus pseudotyped entry inhibition, cell reporter; Potency, µM (top dose mostly 37.8 µM), inactives show at the top dose activity change, negative = inhibition, usual class: inhibitors; 300,000 compounds, 1.8% hits; calls by dose curve; tested in HEK293 cells
Vaccinia mCherry – inhibitors of vaccinia virus infection (mCherry reporter signal); Vaccinia virus mCherry reporter infection, fluorescence; Potency, µM (series often up to 36.5 µM), for inactives: at the top dose activity change, negative = inhibition, usual class: inhibitors; 310,000 compounds, 0.63% hits; calls by dose curve; tested in A549 cells; also: nearly all actives have a fitted effect of over 35% in size
Lassa entry inh – blocks Lassa virus binding to or entry into cells | Lassa virus pseudotype entry inhibition, cell reporter | Potency, µM (top dose mostly 37.9 µM), without a hit: at the top dose activity change, negative = inhibition, usual class: inhibitors | 300,000 compounds, 1.2% hits | AID 540256; calls by dose curve; tested in HEK293 cells; also: nearly all actives have a fitted effect of over 50% in size
FMDV inh – antivirals against foot and mouth disease virus; FMDV antiviral cell-based qHTS; Potency, µM (top dose mostly 57.9 µM), inactives show top-dose activity change, negative = inhibition, usual class: inhibitors; 410,000 compounds, 1.2% hits; calls by dose curve; tested in HEK293T cells; also: read-out not given here; nearly all actives have a fitted effect of over 45% in size
Starred values were filed as active, the others as inactive; i = inactive; ? = inconclusive; · = no result shown; ! = not confirmed by another sample; [ ] = dose if it differs, or a comment. The list is not random: actives were taken first. Their share in the collection is about 5.3%. % is scaled to controls: 0 for no effect and ±100 for the full control effect; potency is read from the fitted curve at half-maximal effect.

SMILES	Vaccinia Venus	HCV inh	MARV entry inh	Vaccinia mCherry	Lassa entry inh	FMDV inh
Cc1cc(Cl)ccc1OCC(=O)Nc1ccccc1N1CCOCC1	-27.3%	?	?	-24.0%	8.91µM*	28.2µM*
O=C(c1ccncc1)N1CCC2(CCC(CNC(=O)C3(N4CCOCC4)CCCCC3)O2)CC1 (centres undefined)	10.4%	·	·	5.1%	·	-3.8%
COc1cc2c(cc1OC)CN(c1ccc(C(F)(F)F)cn1)CC2	2.4%	?	?	?	6.3%[46.1 µM]	15.6%
COc1cc(/C=N/NC(=O)COc2ccc(C)cc2)ccc1OC(=O)c1cccs1	5.6%	29.0%	9.7%	9.2%	9.2µM*	0.6%
CCOC(=O)c1cnc2ccc(C(=O)OC)cc2c1Nc1ccc(OCc2ccccc2Cl)cc1	-0.1%	·	9.7%[46.1 µM]	1.3%	?	2.5%
COc1c(-c2coc3cc4c(cc3c2=O)CC(O)C(C)(C)O4)ccc2c1C=CC(C)(C)O2 (centres undefined)	11.2µM*	·	·	11.2µM*	·	2.24µM*
CN(C)CC/C=C1\c2cc(F)ccc2CSc2ccccc21	?	?	?	-12.7%	16.4µM*	?
O=C(c1ccc(S(=O)(=O)Cc2ccccc2Cl)c([N+](=O)[O-])c1)N1CCN(c2ccccn2)CC1	-21.2%	?	?	?	-3.8%	15.8µM*
O=C(Nc1ccccc1)N1CCC(c2nc(-c3ccc(S(=O)(=O)N4CCOCC4)cc3)no2)CC1	·	10µM*	?	·	?	?
CCN(CC)CCn1c(=N)n(CC(O)c2ccc(OC)c(OC)c2)c2ccccc21 (centres undefined)	·	-12.1%	·	·	·	-17.1%
Cc1ccc(S(=O)(=O)c2nc(-c3ccccc3Br)oc2N(C)C)cc1	-17.0%	?	-15.7%	?	?	-6.5%
COCCNC(=S)NC1CC2CCCC(C1)N2Cc1cccs1 (centres undefined)	-22.1%	11.3%	?	-22.7%	-15.9%	·
COc1c(C)cc(C(=O)C2CCCN(C(=O)CCc3scnc3C)C2)cc1C (centres undefined)	-15.6%	10µM*	·	-25.0%	·	-13.4%
CCCN1CNc2c(c(=O)[nH]c(=S)n2CCc2ccc(Cl)c(Cl)c2)C1	-13.5%	·	·	i	·	·
Cc1cc(-n2c(SCc3ccccc3F)nc3n[nH]c(C)c3c2=N)ccc1Cl	-22.2%	10µM*	?	-17.1%	?	?
CCOC(=O)c1ccc(NC(=O)NNS(=O)(=O)c2cc(OC)ccc2OC)cc1	-6.2%	-3.4%	-9.8%	-9.7%	7.6%	20.2%
COc1cc(OC)cc(C(=O)Nc2nnc(SCC(=O)NCc3ccco3)s2)c1	-10.0%	-1.8%	4.3%[46.1 µM]	-13.6%	?	100µM*
O=C(NC(NNc1ccc([N+](=O)[O-])cc1)(C(F)(F)F)C(F)(F)F)c1ccccc1Cl	·	?	24.4%	·	5.4%	?
COC(=O)C1=C(c2cccc(OCc3ccccc3)c2)C[C@@H]2CC[C@H]1N2C(=O)NCc1ccc(OC)cc1	?	22.4µM*	·	-23.5%	·	-13.2%
COc1ccc(CCNC(=O)Cn2nc(C)c3c(C)n(-c4ccccc4)nc3c2=O)c(OC)c1	·	?	·	·	·	-24.2%
CCOC(=O)c1csc(NC(=O)c2ccc(OCC)cc2)n1	-26.3%	2.51µM*	?	?	?	?
COC(=O)[C@]1(C)N[C@H](CN(C)C(=O)Nc2ccc(C)cc2)[C@@H]2C(=O)N(C)C(=O)[C@@H]21	-5.0%	1µM*	·	-10.4%	·	-3.1%
CC(C)CN(C)c1nc(N)c(C(=O)N=C(N)N)nc1Cl	·	·	7.08µM*	·	·	·
Cc1ccc(-c2nc3cnccn3c2Nc2ccc(C(C)C)cc2)o1	-7.1%	·	·	-8.9%	·	·
COc1cc2c(NC3CCN(C)CC3)nc(N3CCCN(C)CC3)nc2cc1OCCOCCN1CCCC1	-10.5%	·	·	-10.5%	·	·
SMILES	Vaccinia Venus	HCV inh	MARV entry inh	Vaccinia mCherry	Lassa entry inh	FMDV inh
COc1ccc(CN2CCC(C(=O)Nc3ccc(Oc4ccccc4)nc3)CC2)cc1F	-23.8%	2.51µM*	?	-2.5%	?	?
OCC1OC(n2cnc3c(NO)ncnc32)C(O)C1O (centres undefined)	7.2%	·	·	38.7%	·	·
Cc1nn(C)c2c1c(-c1ccccc1)cc(=O)n2Cc1ccc(Cl)cc1	-0.5%	·	·	3.9%	?	-21.6%
CC[N+]1(CC(=O)c2cccs2)CCCCC1	-4.5%	·	·	6.7%	·	·
CN1CCN(C(=O)c2cccc(-c3cccc4nccn34)c2)CC1	-7.6%	·	·	31.9%	·	-2.4%
Cc1cccc2cc(CN(C(=O)c3ccc(-c4ccc(F)cc4)cc3)C3CC3)c(N3CCC(O)CC3)nc12	-20.1%	·	·	?	·	-18.9%
O=C(CN1CCCCCCC1)N/N=C/c1ccc([N+](=O)[O-])o1	10µM*	?	?	11.2µM*	?	-9.5%
COc1ccc2[nH]c3c(c2c1)CCN1C(=O)C(CC(=O)NCCC2=CCCCC2)C[C@H](C(=O)N2CCCCC2)[C@@]31C (some centres undefined)	?	?	-0.1%	10µM*	·	-9.0%
CS(=O)(=O)Nc1cccc(-c2nccc(Nc3ccc(F)cc3)n2)c1	·	·	·	·	·	-4.1%
COc1ccc(CCNC(=O)c2ccc(Nc3nc4ccccc4n4nnnc34)cc2)cc1OC	-21.0%	·	?	-28.6%	-10.6%[46.1 µM]	?
COCCOCCOCCC(=O)N[C@@H]1C[C@@H]2CC[C@@]1(C)C2(C)C	·	·	-1.3%	·	·	·
CCNC(=O)CC1C(=O)N(c2ccccc2)C(=O)N1Cc1ccc(F)cc1 (centres undefined)	0.6%	·	1.5%[46.1 µM]	-1.8%	14.9%[46.1 µM]	-9.9%
COc1cccc(NC(=O)n2ncc3c(C)cccc32)c1	·	-9.0%	·	·	·	-62.1%
COc1cccc(-c2nn(C)c3sc(C(=O)N4CCN(c5ccccn5)CC4)cc23)c1	?	10µM*	?	?	?	?
O=C(/C=C/c1ccccc1O)c1ccco1	12.6µM*	21.3%	-24.6%	?	?	?
Oc1ccc(Cl)cc1-c1cc(-c2cccc(Br)c2)n[nH]1	·	11.2µM*	?	·	?	6.5%
CC1(C2CC2)NC(=O)N(CC(=O)NCc2ccc(Cl)cc2Cl)C1=O (centres undefined)	·	17.5%	·	·	·	-14.7%
Cc1[nH]c2ccccc2c1CCN(Cc1cccnc1)C(=S)Nc1cccc(F)c1	-19.8%	15.8µM*	?	-29.3%	?	4.2%
CCCCc1ccc(/C(C)=N/Nc2cc(N3CCOCC3)nc(C)n2)cc1	·	?	·	·	·	-19.8%
COc1ccc(OC)c(C(C[N+](=O)[O-])c2c(C)cc3ccccn23)c1 (centres undefined)	-4.9%	?	?	-20.5%	?	22.4µM*
